Data on 29 molecules can be found in PubChem BioAssay AID504332 (National Center for Advancing Translational Sciences (NCATS), 2011).

About 31,000 (8.9%) of roughly 350,000 compounds were called active. Inconclusive results (about 15%) are left out. The entries come from a sample that favours actives as a whole. A number with no mark means an inactive call. Calls follow the shape of the dose curve; as a rule, active = well fitted inhibition curve with a large enough effect; inconclusive = small, poorly fitted or top-dose-only effect; inactive = no such curve, though single readings can be large or run the other way.
% is scaled to controls: 0 for no effect and ±100 for the full control effect; potency is read from the fitted curve at half-maximal effect.

Histone-lysine N-methyltransferase EHMT2 (Homo sapiens), sequence (Q96KQ7 913-1193 limits assumed): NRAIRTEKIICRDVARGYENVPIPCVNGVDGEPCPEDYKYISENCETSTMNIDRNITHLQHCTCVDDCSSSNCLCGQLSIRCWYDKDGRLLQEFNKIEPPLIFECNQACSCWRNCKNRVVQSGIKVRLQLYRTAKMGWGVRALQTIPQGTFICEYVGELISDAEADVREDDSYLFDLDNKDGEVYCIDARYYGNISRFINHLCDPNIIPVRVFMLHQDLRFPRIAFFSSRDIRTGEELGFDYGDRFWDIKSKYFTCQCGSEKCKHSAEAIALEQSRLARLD

The target of the test is Histone-lysine N-methyltransferase EHMT2 (Homo sapiens) (UniProt Q96KQ7). Briefly: qHTS Assay for Inhibitors of Histone Lysine Methyltransferase G9a. Also: nearly all actives have a fitted effect of over 75% in size. Particulars: G9a H3K9 monomethylation, AlphaScreen, 2 h; series mostly up to 59 µM; activity, negative = inhibition: at the top concentration. Summed up:
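Quantitative HTS format: methyltransferase activity on a biotin-tagged H3K9 peptide is measured by AlphaScreen, using a rabbit anti-monomethyl-H3K9 antibody with streptavidin donor and anti-IgG acceptor beads. Final levels are 20 nM enzyme, 500 nM peptide, 20 uM SAM; 2 h RT.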
(In general: In qHTS, concentration-response curves come from the screen itself.)
Regarding `Cc1cccc(NC(=S)NCCc2ccc(F)cc2)c1C`, the “activity, negative = inhibition” value is 8.37%. As for `COc1ccc(Nc2nc(-c3cccnc3)nc3ccccc23)cn1`, the Potency is 35.5 µM (active). As to `CCCCOC(=O)/C(C#N)=C/c1ccc(-c2cccc(C(F)(F)F)c2)o1`, the “activity, negative = inhibition” value was -1.47%. The same measure, in the same setting: the figure for `COc1ccccc1NC(=O)Cn1cnc2ccc(S(=O)(=O)N3CCC(C)CC3)cc2c1=O` is -0.173%. For `O=C1C=C(c2cccc(Br)c2)C[C@@H](c2ccc(F)cc2)C1`, the activity, negative = inhibition is -5.82% [at 0.501 µM]. For `CC(=O)Nc1c2c(nn1-c1cccc(C)c1)CSC2`, the “activity, negative = inhibition” value was 7.68%. Same read-out and setting: the figure for `CC(C)OC(=O)c1ccc(COc2ccc3ccc(=O)oc3c2)o1` is 14.1% [at 102 µM].

Regarding `CC(NC(=O)CN(C)S(=O)(=O)c1ccc(F)cc1)C1CC2CCC1C2` (centres undefined), the “activity, negative = inhibition” value was 11.8% [at 12.7 µM]. Still for that read-out and setting: the figure for `CCOC(=O)N1CCN(C(=O)c2cn(C)c3ccc(S(=O)(=O)N4CCCC4)cc3c2=O)CC1` is -3.84%; for `CN(C)c1nc(NN)nc(Nc2ccc(F)cc2)n1` it is 5.01% [at 102 µM]. In the case of `COc1ccc(N2CCN(C(=O)COC(=O)c3cccc(S(=O)(=O)Nc4ccccc4OC)c3)CC2)cc1`, the Potency was 15.8 µM (active). Regarding `CCN(CC)c1ccc(NC(=O)C2CCC(CNc3c(N4CCCC4)c(=O)c3=O)CC2)c(C)c1` (centres undefined), the Potency was 39.8 µM (active). Consider `CN1C(=O)C[C@H](c2ccccc2)C1=O`, for which the activity, negative = inhibition was -19.1% [at 12.7 µM]. As to `CC(=O)Cc1nsc(NC(=O)c2ccc(Cl)cc2Cl)n1`, the “activity, negative = inhibition” value is -27.6% [at 102 µM]. In the case of `CC(=O)N1c2ccc(S(=O)(=O)N3CCCC(C(=O)NCc4ccc(Cl)cc4)C3)cc2CC1C` (centres undefined), the “activity, negative = inhibition” value was 10.1%. Consider `COc1ccc(C(=O)NC(=O)CSc2nnc(-c3ccco3)n2-c2ccccc2)cc1`, for which the Potency was 89.1 µM (active). On to `O=C(/C=C\NCC(=O)c1ccccc1)c1ccccc1`, for which the Potency is 6.31 µM (active). As to `COc1ccc(C(C(O)C(=O)c2c[nH]c3ccccc23)N2CCN(c3ccccc3)CC2)cc1` (centres undefined), the Potency is 25.1 µM (active). In the case of `Cc1cc(C)cc(NC(=O)CSc2nc3nccnc3c(=O)n2CCc2c[nH]c3ccccc23)c1`, the “activity, negative = inhibition” value was 0.37%. Take `Cc1ccc(Cl)cc1NC(=O)Cc1ccc(-n2c(C)nc3cccnc32)cc1`: the “activity, negative = inhibition” value was -30.9%. On the same count and under the same terms, the figure for `Oc1ccc2ccccc2c1N=Nc1nccs1` is 12.3% [at 0.501 µM]; for `O=C(NCc1ccccc1Cl)C1=Cc2cc(Br)ccc2OC1` it is 21.6%. In the case of `COc1ccc(CNC(=O)CCc2c(C)nn(-c3ccc(N4CCCC4)nn3)c2C)cc1`, the “activity, negative = inhibition” value is 11.4%. As for `COC(=O)c1ccc(C(=O)OC)c(NC(=S)N2CCN(c3ccc(F)cc3)CC2)c1`, the Potency is 44.7 µM (active). Turning to `Cc1ccc2nnn(Cc3cccc(C(C)(C)C)c3O)c2c1`, the activity, negative = inhibition is 15.4% [at 2.33 µM]. Same read-out and setting: the figure for `COc1cccc(CCNC(=O)COc2cccc3c2OC(C)(C)C3)c1` is 0.938% [at 102 µM]. Still for that read-out and setting: the figure for `COc1ccc(-c2nc3ccccc3c(=O)n2CCc2ccc(O)cc2)cc1` is 12.4% [at 102 µM]; for `CCCn1c(=N)c(C(=O)NCc2ccccc2)cc2c(=O)n3cccc(C)c3nc21` it is 0.45%.

Turning to `CC(OC(=O)CN1C(=O)c2ccccc2C1=O)C(=O)c1ccccc1` (centres undefined), the activity, negative = inhibition is 12.8% [at 12.7 µM].
